Results filed as inconclusive are left out. Unless noted, calls come from the whole dose curve; as a rule, active = well fitted curve in either direction with a large enough effect (not every such curve was filed as active); inconclusive = small, poorly fitted or top-dose-only effect, or another doubt; inactive = flat fitted curve, though single readings scatter.
Key:
[1] = AP1 Signaling Pathway (AID 357); details: ME-180 AP-1-bla reporter, EGF-induced, beta-lactamase ratio, 5 h; at 17.2 µM (top of the series) unless noted;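 note: ME-180 reporter cells stimulated with EGF at its EC50 level; % is set by controls: 0 for no effect and ±100 for the full control effect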
Procedure, shortened: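 In this screen, ME-180 cells in Opti-MEM with 0.5% dialyzed FBS received EC50 EGF and compound titrations for 5 h. AP-1 reporter beta-lactamase was detected via CCF4 ratio, giving AC50 for positive and negative modulators.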

[2] = NFAT Signaling Pathway (AID 444); details: Jurkat NFAT-bla M1, carbachol, beta-lactamase ratio, 5 h; at 17.2 µM (top of the series) unless noted;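 note: carbachol stimulus at about its EC50 of 1 µM final; % is set by controls: 0 for no effect and ±100 for the full control effect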
Procedure, shortened: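 Read-out: CCF4 FRET ratio (460 nm/530 nm) after 1 h RT dye loading, used for %activity and AC50 from titration series. Cells: Jurkat NFAT-β-lactamase/M1 line, treated with compound plus 1 uM carbachol for 5 h, 37 °C.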

[3] = Stat Signaling Pathway (AID 446); details: ME-180 (cervical carcinoma) SIE beta-lactamase reporter, IL-6 stimulated, 5 h; at 17.2 µM (top of the series) unless noted;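 note: ME-180 cervical cancer cells given 40 pM IL-6 alongside compound; SIE-controlled beta-lactamase reporter measured as 460/530 nm FRET emission ratio; % is set by controls: 0 for no effect and ±100 for the full control effect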
Procedure, shortened: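 FRET read-out (405 nm excitation, 460/530 nm emission) of a beta-lactamase reporter under a STAT-inducible element in ME-180 cervical carcinoma cells. Cells with compound receive 40 pM IL-6 for 5 h. Values are normalised to AC90 stimulation and AC90 JAK-inhibitor controls.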

[4] = biological target: Glucocorticoid receptor (Homo sapiens) (UniProt P04150); experiment: GR-GFP Redistribution (AID 450;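 active = compounds whose dose series gives a full or clear partial fitted curve of increased nuclear translocation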; note: potency is the fitted concentration of half-maximal effect)
Chain of Glucocorticoid receptor (Homo sapiens) (P04150 whole entry, looked up): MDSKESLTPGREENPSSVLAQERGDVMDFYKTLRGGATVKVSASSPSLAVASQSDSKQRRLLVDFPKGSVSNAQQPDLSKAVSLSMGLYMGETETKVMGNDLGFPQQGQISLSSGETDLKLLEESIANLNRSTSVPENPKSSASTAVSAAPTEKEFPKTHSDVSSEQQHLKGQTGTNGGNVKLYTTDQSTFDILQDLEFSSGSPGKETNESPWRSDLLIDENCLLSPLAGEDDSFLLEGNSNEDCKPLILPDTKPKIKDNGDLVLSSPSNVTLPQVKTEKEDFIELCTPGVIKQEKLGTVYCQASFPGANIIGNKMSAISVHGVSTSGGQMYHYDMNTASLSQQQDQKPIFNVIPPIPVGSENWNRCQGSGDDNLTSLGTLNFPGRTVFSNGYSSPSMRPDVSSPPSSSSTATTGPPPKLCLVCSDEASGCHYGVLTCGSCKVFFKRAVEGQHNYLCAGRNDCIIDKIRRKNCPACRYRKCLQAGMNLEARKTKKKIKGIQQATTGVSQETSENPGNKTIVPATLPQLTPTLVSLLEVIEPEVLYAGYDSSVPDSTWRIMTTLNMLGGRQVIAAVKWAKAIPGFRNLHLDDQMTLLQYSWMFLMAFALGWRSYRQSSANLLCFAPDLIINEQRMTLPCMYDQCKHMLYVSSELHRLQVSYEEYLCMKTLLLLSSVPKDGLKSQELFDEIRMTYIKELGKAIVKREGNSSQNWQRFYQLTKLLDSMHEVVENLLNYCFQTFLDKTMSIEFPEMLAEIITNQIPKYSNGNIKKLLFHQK

Cn1c(=O)c2c(nc(OCc3cccnc3)n2Cc2ccccc2)n(C)c1=O
inactive: activity change, negative = inhibition [1] -9.82% | activity change, negative = inhibition [2] -6.31% | activity, negative = inhibition [3] -1.88% | Potency [4] > 20.6 µM

CCSc1nc(N)c2c3c(sc2n1)CCC3
inactive: activity change, negative = inhibition [1] -12.5% | activity change, negative = inhibition [2] -2.96% | activity, negative = inhibition [3] -3.03% | Potency [4] > 20.6 µM

O=c1c(C=NCCCn2ccnc2)c(-c2ccccc2)[nH]n1-c1nc2ccccc2s1
inactive: activity change, negative = inhibition [1] -0.182% | activity change, negative = inhibition [2] -18.1% | activity, negative = inhibition [3] -15.5% | Potency [4] > 20.6 µM

Cc1ccc2c(=O)c(CN(C)C3CCN(C)CC3)c(C)[nH]c2c1C
inactive: activity change, negative = inhibition [1] 0.184% | activity change, negative = inhibition [2] -6.29% | activity, negative = inhibition [3] 5.33% | Potency [4] > 20.6 µM

CC1(C)Cc2c(sc3nc(SCC(=O)NCc4ccco4)n(-c4ccccc4)c(=O)c23)CS1
inactive: activity change, negative = inhibition [1] -19.4% | activity change, negative = inhibition [2] -13.9% | activity, negative = inhibition [3] -26.5% | Potency [4] > 20.6 µM

C=CCOC(=O)C1=C(C)OC(N)=C(C#N)C1c1ccoc1 (configuration not stated)
inactive: activity change, negative = inhibition [1] 21.2% | activity change, negative = inhibition [2] -14.1% | activity, negative = inhibition [3] -0.879% | Potency [4] > 20.6 µM

C=CCOc1ccc(/C(O)=C2/C(=O)C(=O)N(CCCN3CCOCC3)C2c2ccc(OC)cc2)cc1 (configuration not stated)
inactive: activity change, negative = inhibition [1] -6.96% | activity change, negative = inhibition [2] 8.61% | activity, negative = inhibition [3] -4.29% | Potency [4] > 20.6 µM

CC(C)CN1C(=O)NC(NC(=O)c2cccnc2)(C(F)(F)F)C1=O (configuration not stated)
inactive: activity change, negative = inhibition [1] -6.13% | activity change, negative = inhibition [2] 3.51% | activity, negative = inhibition [3] -1.02% | Potency [4] > 20.6 µM

COc1ccc(CN2CCC(=O)NC2=O)cc1
inactive: activity change, negative = inhibition [1] 9.75% | activity change, negative = inhibition [2] -0.653% | activity, negative = inhibition [3] 9.56% | Potency [4] > 20.6 µM

CSc1nc2[nH]c3c(c2c2nncn12)CC(C)(C)OC3
inactive: activity change, negative = inhibition [1] -4.3% | activity change, negative = inhibition [2] -1.24% | activity, negative = inhibition [3] 7.21% | Potency [4] > 20.6 µM

CCOC(=O)CC(=O)CSc1nc2c(cc1C#N)CCCCC2
inactive: activity change, negative = inhibition [1] 2.56% | activity change, negative = inhibition [2] 1.41% | activity, negative = inhibition [3] -7.32% | Potency [4] > 20.6 µM

Cc1nnc2n(Cc3ccccc3)c(=O)c3c4c(sc3n12)CN(Cc1ccccc1)CC4
inactive: activity change, negative = inhibition [1] 3.27% | activity change, negative = inhibition [2] -8.71% | activity, negative = inhibition [3] 5.01% | Potency [4] > 20.6 µM

Cc1cc2c(c(=O)n1Cc1cccnc1)C(c1ccccc1)C(C#N)=C(N)O2 (configuration not stated)
inactive: activity change, negative = inhibition [1] -14.1% | activity change, negative = inhibition [2] 3.75% | activity, negative = inhibition [3] -17% | Potency [4] > 20.6 µM

c1cc2c(cc1C1=Nn3c(nnc3C3CCCCC3)SC1)OCO2
inactive: activity change, negative = inhibition [1] -22.3% | activity change, negative = inhibition [2] 14.4% | activity, negative = inhibition [3] -7.03% | Potency [4] > 20.6 µM

O=S1(=O)C[C@@H](N2CCOCC2)[C@H](N2CCOCC2)C1
inactive: activity change, negative = inhibition [1] -10.3% | activity change, negative = inhibition [2] 6.36% | activity, negative = inhibition [3] -4.63% | Potency [4] > 20.6 µM

Cc1ccc(C2/C(=C(/O)c3ccc(OC(C)C)cc3)C(=O)C(=O)N2CCN2CCOCC2)cc1 (configuration not stated)
inactive: activity change, negative = inhibition [1] 0.482% | activity change, negative = inhibition [2] 10.1% | activity, negative = inhibition [3] -12.8% | Potency [4] > 20.6 µM

Cn1c(=O)oc2cc(C(=O)c3ccccc3)ccc21
inactive: activity change, negative = inhibition [1] -10.8% | activity change, negative = inhibition [2] -9.48% | activity, negative = inhibition [3] 0.21% | Potency [4] > 20.6 µM

CN(C)/C=C1\N=C(c2ccc(Cl)cc2Cl)OC1=O
inactive: activity change, negative = inhibition [1] -19.5% | activity change, negative = inhibition [2] -5.67% | activity, negative = inhibition [3] 3.89% | Potency [4] > 20.6 µM

CC(=O)/C(C#N)=C1\NC(=O)C(Cc2ccccc2Cl)S1 (configuration not stated)
inactive: activity change, negative = inhibition [1] 8.76% | activity change, negative = inhibition [2] -3.03% | activity, negative = inhibition [3] -6.04% | Potency [4] > 20.6 µM

CCCCCOC(=O)C(C)c1c(C)[nH]c(=S)[nH]c1=O (configuration not stated)
inactive: activity change, negative = inhibition [1] 7.28% | activity change, negative = inhibition [2] 6.16% | activity, negative = inhibition [3] -4.24% | Potency [4] > 20.6 µM

COCCCN1C(=O)C(O)=C(C(=O)c2ccco2)C1c1ccc(Br)cc1 (configuration not stated)
inactive: activity change, negative = inhibition [1] -15.5% | activity change, negative = inhibition [2] 11.4% | activity, negative = inhibition [3] -8.56% | Potency [4] > 20.6 µM

CC(C)Cc1nc2n[nH]c(N)c2c2c1CCC2
inactive: activity change, negative = inhibition [1] 2.89% | activity change, negative = inhibition [2] 28.5% | activity, negative = inhibition [3] -5.62% | Potency [4] > 20.6 µM

CCOC(=O)C1/C(=N\O)CC(C)(O)C(C(=O)OCC)C1c1ccc(N(C)C)cc1 (configuration not stated)
inactive: activity change, negative = inhibition [1] 6.52% | activity change, negative = inhibition [2] 2.58% | activity, negative = inhibition [3] -4.68% | Potency [4] > 20.6 µM

CCCOC(=O)C1[C@H]2C(=O)N(Cc3ccco3)C[C@]23C=C[C@H]1O3 (some centres not stated)
inactive: activity change, negative = inhibition [1] 0.485% | activity change, negative = inhibition [2] 2.35% | activity, negative = inhibition [3] 4.93% | Potency [4] > 20.6 µM

CCOc1cccc(C2C(C#N)=C(N)Oc3cc(C)oc(=O)c32)c1OCC (configuration not stated)
inactive: activity change, negative = inhibition [1] -17.6% | activity change, negative = inhibition [2] 9.73% | activity, negative = inhibition [3] -12.7% | Potency [4] > 20.6 µM

Cn1c(N)c(C#N)c(C#N)c1-c1ccccc1
inactive: activity change, negative = inhibition [1] -21.2% | activity change, negative = inhibition [2] 4.54% | activity, negative = inhibition [3] -8.46% | Potency [4] > 20.6 µM

Cc1cccc(N)c1SC1CCCCC1O (configuration not stated)
inactive: activity change, negative = inhibition [1] -3.66% | activity change, negative = inhibition [2] -1.33% | activity, negative = inhibition [3] 2.62% | Potency [4] > 20.6 µM

O=C1C=C(O)CC(c2ccc(Cl)c(Cl)c2)C1 (configuration not stated)
inactive: activity change, negative = inhibition [1] 7.55% | activity change, negative = inhibition [2] -10.9% | activity, negative = inhibition [3] -4.42% | Potency [4] > 20.6 µM

Reference: PubChem BioAssay (NCATS)
